Jurkat NFkB inh = lowers PMA/ionomycin-induced NF-kB signal in Jurkat cells; PMA/ionomycin-induced NF-kB luciferase reporter, luminescence; inhibition, % at 4 µM; 0.53% of 330,000 active; in the data active = inhibition above about 50%
CSC inhib = cancer stem cell inhibition. cancer stem cell-like cells viability, luminescence. inhibition, % at 7.5 µM. 1.1% of 300,000 active; in the data active = inhibition above about 75%; tested in HMLE shEcad cells
Gli-Sufu antag = Gli-Sufu pathway antagonism; Sufu-KO-LIGHT fibroblasts, Gli luciferase reporter luminescence; 0.74% of 340,000 active; inhibition, % at 5 µM;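 active = inhibition above about 55%, limit read from the data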;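 also: 0% = DMSO-treated cells and 100% = wells with medium but no cells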
Beta apoptosis = blocks beta cell apoptosis. INS-1E cytokine-induced death, ATP luminescence, 48 h; percent of positive-control rescue, neutral wells zero. protection from apoptosis, % (test concentration not listed). 0.8% of 300,000 active. AID 435005;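 active = Every replicate reaches about 75%, or at least half do and their mean reaches it too, limit read from the data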;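 also: 0% = cytokine-treated negative control wells and 100% = positive control rescue; higher means more ATP so stronger rescue from cytokine killing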
697 NFkB inh = lowers PMA/ionomycin-induced NF-kB signal in 697 B cells; inhibition, % at 4 µM; 0.33% of 330,000 active; AID 435022; 697 B-cell NF-kB luciferase reporter, 16 h; in the data active = inhibition above about 35%
Mdm2-MdmX inh = inhibitors of human Mdm2/MdmX interaction; O15151+Q00987; SaOS-2 split-luciferase Mdm2/MdmX complementation, luminescence; inhibition, % at 8 µM; 3% of 330,000 active;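 active = inhibition of at least 50% at 8 µM in the primary screen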
Mdm2-MdmX conf = confirmation of human Mdm2/MdmX interaction inhibitors. shares compounds with Mdm2-MdmX inh. Mdm2-MdmX binding, luminescent assay. inhibition, % at 8 µM. 55% of 10,000 active; in the data active = inhibition above about 40%
FLuc counter = full-length luciferase inhibition in Mdm2/MdmX counter-screen | 77% of 6,200 active | SaOS-2 full-length luciferase counterscreen, luminescence | shares compounds with Mdm2-MdmX inh | inhibition, % at 8 µM;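 active = mean inhibition at 8 µM reaching about 37%, which flags the compound as non-specific, limit read from the data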;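 also: p53-null SaOS-2 cells with luciferase driven by a doxycycline-inducible promoter; compound on cells about two nights before reading with doxycycline added after day one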
Numbers without * were called inactive; ? = inconclusive; · = no result given. An excerpt weighted towards active compounds, which were near 4.5% of everything screened.

SMILES | Jurkat NFkB inh | CSC inhib | Gli-Sufu antag | Beta apoptosis | 697 NFkB inh | Mdm2-MdmX inh | Mdm2-MdmX conf | others
Cc1ccc(/C(O)=C2/C(=O)C(=O)N(c3ccccn3)C2c2cccc([N+](=O)[O-])c2)cc1 (stereo not given) | -6 | -3 | 7 | -2 | 3 | 13 | ·
O=c1cc(-c2ccccc2Cl)oc2c(NS(=O)(=O)c3cc(Cl)cc(Cl)c3O)ccc(O)c12 | -10 | 102* | 16 | 45 | -13 | 98* | 83* | FLuc counter=43*
COc1cc(OC)c(OC)cc1/C=C1\CCC/C(=C\c2cc(OC)c(OC)cc2OC)C1=O | 40 | · | 33 | · | 5 | 67* | 43* | FLuc counter=82*
COc1cccc(N2CC(O)=C(c3nc4ccccc4s3)C2=N)c1 | -32 | 51 | -20 | 7 | -188 | 70* | 57* | FLuc counter=111*
CC(C)Nc1nc(NC(C)(C)C)nc(Oc2ccc(=O)n(C)n2)n1 | 3 | -9 | 11 | -1 | 31 | 37 | ·
COc1ccc(N(CC(=O)NC2CCCCC2)S(=O)(=O)c2cccs2)cc1 | -7 | -9 | 4 | 6 | 6 | 0 | ·
CC1CCC2(CC1)NC(=O)N(NC(=O)C1CCN(C(=O)c3ccc(Cl)cc3)CC1)C2=O (stereo not given) | 3 | · | 6 | · | 7 | 10 | ·
COc1cc(CN2CCC(C(=O)NCC(C)(C)CN(C)C)CC2)ccc1OCc1ccccc1 | -4 | 4 | 16 | · | 12 | 92* | 80* | FLuc counter=71*
CCN1CCN(CCNC(=O)C2CCCN(Cc3nc(-c4cccc(Cl)c4)oc3C)C2)CC1 (stereo not given) | 9 | 5 | 19 | 6 | -18 | 63* | 32
S=C(Nc1ccccc1)Nc1nc2ccccc2n1CCOc1ccc(Br)cc1 | 6 | 107* | -1 | 41 | -3 | 95* | 36
CCOc1cc(CNCCO)cc(Br)c1OCc1ccc(Cl)cc1 | 36 | 85* | -7 | 36 | 27 | 80* | 21
CN(C(=O)c1cncc(Br)c1)C1C2CC3CC(C2)CC1C3 (stereo not given) | -8 | -4 | 25 | 0 | -31 | -3 | ·
COc1ccc(N2CC(C(=O)N/N=C/c3ccccc3)CC2=O)cc1 (stereo not given) | -4 | 1 | -8 | -2 | 10 | 13 | ·
CCOC(=O)c1c(NC(=O)c2cc(-c3ccc(O)cc3)on2)sc(C(C)=O)c1C | 6 | -7 | 13 | 27 | 13 | 70* | 5
CCN(CC(=O)Nc1c(F)cccc1F)C(=O)C1CCN(S(=O)(=O)c2ccccc2C(=O)OC)CC1 | · | · | 0 | · | · | · | ·
COC(=O)c1ccc(-c2ccc([C@H]3[C@H]4C=CC[C@@H](C)[C@@H]4C(=O)N3Cc3ccccc3)c(F)c2)cc1 | 1 | -1 | 3 | 3 | -37 | 39 | ·
O=[N+]([O-])c1ccc(F)cc1OCc1nc(-c2cccs2)no1 | · | · | -93 | · | · | · | ·
CCC(=O)Nc1ccc(SC#N)cc1C | 8 | 24 | -4 | -26 | 21 | 34 | ·
CCN(C[C@H]1N[C@@](CC)(C(=O)OC)[C@H]2C(=O)N(Cc3ccccc3)C(=O)[C@@H]12)S(=O)(=O)c1ccc(C(C)(C)C)cc1 | 15 | · | -4 | 12 | 10 | 69* | 62* | FLuc counter=52*
Cc1ccc(C(=O)N2[C@@H]3CN(C)C(=O)[C@@]2(Cc2ccccc2)[C@H]2C(=O)N(Cc4ccccc4)C(=O)[C@@H]32)cc1 | · | · | -3 | · | · | · | ·
CC1CCCCN1C(=O)CN1CCN(S(=O)(=O)c2ccc(Br)cc2Cl)CC1 (stereo not given) | -14 | 13 | -1 | 2 | -16 | -19 | ·
COc1ccccc1NS(=O)(=O)c1cccc(NC(=O)Nc2cccc(Cl)c2)c1 | -10 | -15 | 0 | 21 | 4 | 55* | 49* | FLuc counter=46*
Nc1c(Cl)c(Cl)nc(C(=O)OCC(=O)N2CCCC2=O)c1Cl | 13 | -4 | -11 | · | 0 | -5 | ·
O=C(C1=C[C@@H](c2ccc(Br)cc2)C[C@@H](OCCCCO)O1)N1CCN(Cc2ccccc2)CC1 | -5 | 34 | 21 | 56 | 4 | 55* | 50* | FLuc counter=66*
C[C@@H]1CC=C[C@H]2[C@H]1C(=O)N(Cc1ccccc1)[C@H]2c1ccc(Br)cc1F | 10 | 31 | -37 | -3 | 12 | 39 | ·
SMILES | Jurkat NFkB inh | CSC inhib | Gli-Sufu antag | Beta apoptosis | 697 NFkB inh | Mdm2-MdmX inh | Mdm2-MdmX conf | others
O=C(NCC1CCCO1)C(c1ccncc1)N(Cc1cccs1)C(=O)Cn1nnc(-c2ccc(F)cc2)n1 (stereo not given) | 4 | -9 | 9 | -11 | 13 | 14 | ·
CCCC[C@@H]1C[C@H]1[C@@H](NC(=O)c1ccccc1)c1ccccc1C(F)(F)F | 10 | 17 | 1 | -5 | -1 | 17 | ·
N#CC1=C(N)C(C#N)(C#N)C(c2cccnc2)C2CCCC=C12 (stereo not given) | -2 | -6 | · | -9 | 0 | 26 | ·
Cc1noc(C)c1COc1ccccc1C(=O)NCCOc1ccccc1 | 7 | · | -7 | · | -12 | -6 | ·
O=C1C[C@H](NC(=O)OCc2ccccc2)CO1 | 1 | · | -1 | -2 | 7 | -4 | ·
COc1ccccc1NS(=O)(=O)c1cccc(NC(=O)NCCCl)c1 | -12 | -5 | 23 | -2 | -10 | -31 | ·
C=CCc1cccc(/C=N/NC(=O)C(C)Nc2cccc(C)c2)c1O (stereo not given) | 7 | 52 | 6 | 22 | 5 | 71* | 56* | FLuc counter=35
CC(C)(C)C(=O)Nc1ccc(C(=O)CSc2nnc(C3CC3)n2C2CC2)cc1 | 15 | · | 5 | -2 | 8 | -21 | ·
CC(=O)Nc1ccc(S(=O)(=O)Nc2ccccc2C(=O)N2CCCCCC2)cc1 | -1 | 0 | 5 | -1 | -2 | -4 | ·
O=C(CCC(=O)Nc1ccc(Br)cc1)N/N=C/c1ccccc1O | 22 | 33 | 0 | 56 | -15 | 67* | 68* | FLuc counter=48*
Cc1ccc2c(C(=O)CN3CCSCC3)c(C)[nH]c2c1 | 5 | · | -1 | 3 | -24 | 18 | ·
Cc1cccc(/C(N)=N/OC(=O)N2c3ccccc3Sc3ccccc32)c1 | 7 | 7 | -2 | 17 | 6 | 64* | 1
O=C(CCS(=O)(=O)c1ccccc1)Nc1nc2c(s1)COc1ccccc1-2 | 21 | 30 | 11 | -15 | 7 | 63* | 10
COc1ccc(C(=O)Oc2cc(/C=N/NC(N)=S)ccc2OC)cc1 | 9 | -5 | 9 | · | -5 | 28 | ·
COc1ccccc1/C=C/C(=O)c1cc(Br)ccc1OC(=O)c1ccco1 | -8 | 3 | 14 | 20 | -12 | 55* | 14
Cc1cc(N2CCN(C)CC2)nc2ccc(NC(=O)c3ccc4c(c3)OCO4)cc12 | -26 | 19 | -22 | -13 | -77 | 55* | 17
CN1CCN(c2ccc(NC(=O)c3ccc(-c4ccc(Br)cc4)o3)cc2)CC1 | 18 | -15 | 14 | 24 | -29 | 77* | 39 | FLuc counter=81*
C/C(=N\NC(=O)c1cccc(N/N=C(\C)c2ccccc2)c1)c1ccccc1 | · | 6 | -49 | -5 | · | · | ·
COCCN(Cc1cc2cc(C)ccc2n2nnnc12)C(=S)Nc1ccccc1C | 3 | -8 | 2 | -2 | -7 | 51* | 0
COc1ccc(-c2nn(-c3ccccc3)cc2/C=N/N2C(=O)CSC2=S)cc1 | -15 | 108* | 4 | 106* | -17 | 97* | 31
CCC1CCCCN1CCCNC(=O)c1cc2c(=O)oc3ccc(C)cc3c2s1 (stereo not given) | -17 | 13 | 27 | -2 | -11 | 54* | 3
COc1cc2ccccc2cc1C(=O)Nc1ccccc1Cl | -99 | ? | -47 | 2 | -145 | -247 | ·
